Out of some 220,000 compounds screened, about 16,000 (7.3%) were called active. Another 25% or so got no clear call; they are omitted. Calls come from the whole dose curve; as a rule, active = well fitted inhibition curve with a large enough effect (not every such curve was filed as active); inconclusive = small, poorly fitted or top-dose-only effect, or another doubt; inactive = no such curve, though single readings can be large or run the other way. For the sample, actives were picked, then their nearest neighbours and some compounds at random. Square brackets hold non-standard residues; d marks the D form. Peptide text beside a SMILES is read from it. ξ: configuration not given here. ξM = CSCCC(N)C(=O)O
target: Aldehyde dehydrogenase 1A1 (Homo sapiens) (UniProt P00352); experiment: qHTS Assay for Inhibitors of Aldehyde Dehydrogenase 1 (ALDH1A1); conditions: Purified ALDH1A1, NADH fluorescence, propionaldehyde substrate; series mostly up to 75.3 µM;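 for activity, negative = inhibition: plate controls were no enzyme wells and a reference inhibitor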
Sequence (P00352 whole entry, looked up): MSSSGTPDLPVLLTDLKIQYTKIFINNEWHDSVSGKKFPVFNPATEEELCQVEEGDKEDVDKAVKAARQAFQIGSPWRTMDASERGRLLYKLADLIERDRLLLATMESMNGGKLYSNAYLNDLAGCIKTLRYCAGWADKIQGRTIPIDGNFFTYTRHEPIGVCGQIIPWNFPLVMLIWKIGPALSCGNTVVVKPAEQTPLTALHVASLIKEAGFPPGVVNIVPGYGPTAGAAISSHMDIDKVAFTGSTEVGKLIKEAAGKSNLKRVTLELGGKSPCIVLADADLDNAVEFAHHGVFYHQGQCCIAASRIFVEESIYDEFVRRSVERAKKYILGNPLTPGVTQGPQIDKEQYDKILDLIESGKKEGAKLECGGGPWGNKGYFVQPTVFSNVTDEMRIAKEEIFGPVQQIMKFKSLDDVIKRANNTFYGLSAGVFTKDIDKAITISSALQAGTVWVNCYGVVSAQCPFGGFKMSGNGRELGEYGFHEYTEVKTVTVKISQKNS
Potency is the fitted concentration of half-maximal effect.

Potency, inactive:
CCOCCCNC(=O)C(=O)NCCCOCC
O=C(c1ccc(S(=O)(=O)N2CCOCC2)cc1)N1CCN(c2ccccc2)CC1
CC(=O)c1c(C)[nH]c(C(=O)Nc2cc(S(=O)(=O)N(C)C)ccc2C)c1C
CCn1cc(C(=O)Nc2cc(C)ccc2C)c(=O)c2ccc(C)nc21
Cc1ccc(S(=O)(=O)N2CCC(C(=O)N[C@@H](C)C(=O)NCc3ccco3)CC2)cc1
COc1ccc(NC(=O)COC(=O)CNC(=O)C2CCCCC2)cc1
Cc1cccc(NC(=S)N2CCCC(c3nc4ccccc4[nH]3)C2)c1 (stereo not given)
O=C(C1=C[C@H](C2CC2)C[C@H](OCc2ccc(CO)cc2)O1)N1CCN(Cc2ccccc2)CC1
NC(=O)COc1ccc(C23CC4CC(CC(C4)C2)C3)cc1
O=C(Nc1ccc(Cl)cc1)N1CCc2[nH]c3ccccc3c2C1
O=C(Nc1cccnc1)c1ccc(Cl)c([N+](=O)[O-])c1
O=C(NNS(=O)(=O)c1ccc(F)cc1)c1cnccn1
COc1ccc(OC)c(C(=O)c2coc3ccc(O)c(CN4CCOCC4)c23)c1
O=C(NCc1ccccc1Cl)C1CCN(S(=O)(=O)N2CCOCC2)CC1
Cc1c(NC(=O)CSc2nnnn2-c2ccc(C(=O)O)cc2)c(=O)n(-c2ccccc2)n1C
COC(=O)c1cccc([N+](=O)[O-])c1CS(=O)(=O)c1ccc(C)cc1
COc1cccc(NC(=O)c2nn(-c3ccc(OC)cc3OC)c(=O)c3ccccc23)c1
CCOC(=O)C1=C(C)c2ccccc2OC1C(=O)OCC (stereo not given)
Cc1ccc(N(C(=O)c2sc(C)nc2C)C(C(=O)NC(C)(C)C)c2ccncc2)cc1 (stereo not given)
O=C(Nc1nnc(SCc2ccc(Cl)cc2Cl)s1)C1COc2ccccc2O1 (stereo not given)
CN(CCOc1ccccc1)Cc1nc2cc(Cl)ccc2c(=O)[nH]1
COc1cccc(-n2c(=O)c3c(C)c(C(=O)N(C)C)sc3n(CC(=O)NCCc3ccc(OC)c(OC)c3)c2=O)c1
CCN(CC)S(=O)(=O)c1ccc(N(C)Cc2cccc(OC)c2OC)nc1
Cn1c(CCCOc2ccc(Cl)cc2Cl)n[nH]c1=S
Cc1sc2c(c1C)c(=O)n(-c1ccccc1)c(=O)n2CC(=O)NCC1CCCO1 (stereo not given)
COC(=O)c1sccc1NC(=O)CCC1CCCC1
O=C(Nc1ccc(N2CCN(C(=O)c3ccccc3)CC2)c(Cl)c1)c1cccnc1
Cc1c(Br)c([N+](=O)[O-])nn1CC(=O)Nc1sc2c(c1C(=O)OC(C)C)CCC(C)C2 (stereo not given)
O=C(N/N=C\c1ccc(Br)cc1)c1ccc(Cn2cccn2)o1
CN1CCN(S(=O)(=O)c2ccc(NC(=O)C3CCCO3)cc2)CC1 (stereo not given)
Cc1ccc(NC(=S)N(CCN(C)C)Cc2cccs2)cc1C
CCOc1cc(/C=C2/C(=N)N3OC(C)=CC3=NC2=O)ccc1OC
C=C(C)C(=O)c1ccc(F)cc1
Cc1[nH]n(C)c(=O)c1N=Nc1ccc(S(C)(=O)=O)cc1
CCOC(=O)C1CCN(c2ccc(C(=O)O)cc2[N+](=O)[O-])CC1
O=C(O)Cc1ccc(NCc2ccccc2Cl)cc1
C/C(=N\NC(=O)C(N)=O)c1ccc2c(c1)OCCO2
COC(=O)CNC(=O)C(CCSC)NC(C)=O (stereo not given) (Ac-[ξM]-Gly-OMe)
Cc1cccc(-n2c(=O)c3c(C)c(C)sc3n(CC(N)=O)c2=O)c1
CN(C)NC(=O)C(NC(=O)c1ccc(N)cc1)C12CC3CC(CC(C3)C1)C2 (stereo not given)
CCCCN(CC)CCCNC(=O)c1ccc(CSc2nc3ccncc3[nH]2)cc1
CCc1cc(CNC(=O)CC2C(=O)NCCN2CC2CCCCC2)on1 (stereo not given)
COc1ccccc1NC(=O)/C=C/C(=O)O

Potency, active:
COc1ccccc1C(=O)Nc1ccc(NC(=O)c2ccco2)c(C)c1 8.91 µM
COc1ccc(CCN2C(=O)C3CC=C(C)CC3C2=O)cc1OC (stereo not given) 17.8 µM
Cc1ccc(-n2c(N)c(C(=O)N3CCOCC3)sc2=S)c(C)c1 10 µM
CCCc1cc(-c2n[nH]c(=S)n2Cc2ccccc2)cs1 7.94 µM
CC(C)(C)c1ccc(C(=O)CSc2ncn[nH]2)cc1 20 µM
NS(=O)(=O)c1ccc(NC(=S)NC(=O)c2cccc(Br)c2)cc1 25.1 µM
CCOc1ccc(NC(=O)CC2C(=O)N(c3ccccc3)C(=O)N2CCOC)cc1 (stereo not given) 15.8 µM
N#CC1=C(N)OC2=C(C(=O)CCC2)C1C1CC=CCC1 (stereo not given) 10 µM
CC1CCN(c2nc3c(c(=O)[nH]c(=O)n3C)n2CCCc2ccccc2)CC1 31.6 µM
CCOC(=O)c1ccc(NC2Nc3cc(C)nn3S2)cc1 (stereo not given) 12.6 µM
Cc1ccc(C2NC(=S)NC3=C2N2CCC3CC2)cc1 (stereo not given) 8.91 µM

activity, negative = inhibition, inactive:
O=C(O)c1cccc(S(=O)(=O)NCCO)c1 -6.88% [at 13.5 µM]

— PubChem BioAssay AID1030 (National Center for Advancing Translational Sciences (NCATS), 2008)
